Results: ChEMBL document CHEMBL3988442, “University of Dundee, Small-Polar-MMV Screening Library” (2021)
For some assays here: Entries with a potency or affinity are not part of this list.

Legend:
Set-up in all cases: scale not given: direction of the effect not stated beside the values
[1] = molecular target: Protein translocase subunit SecA (Escherichia coli (strain K12)) (UniProt P10408); test: Assay to Identify E. coli SecA ATPase Inhibitors; type: functional; settings: 30 µM
[2] = molecular target: T1, Ubiquitin-activating enzyme e1, putative (Leishmania donovani (strain BPK282A1)) (UniProt E9BSI1); test: Leishmania donovani Ubiquitin Activating Enzyme (LdE1); type: functional; settings: 30 µM
T1 sequence (whole entry): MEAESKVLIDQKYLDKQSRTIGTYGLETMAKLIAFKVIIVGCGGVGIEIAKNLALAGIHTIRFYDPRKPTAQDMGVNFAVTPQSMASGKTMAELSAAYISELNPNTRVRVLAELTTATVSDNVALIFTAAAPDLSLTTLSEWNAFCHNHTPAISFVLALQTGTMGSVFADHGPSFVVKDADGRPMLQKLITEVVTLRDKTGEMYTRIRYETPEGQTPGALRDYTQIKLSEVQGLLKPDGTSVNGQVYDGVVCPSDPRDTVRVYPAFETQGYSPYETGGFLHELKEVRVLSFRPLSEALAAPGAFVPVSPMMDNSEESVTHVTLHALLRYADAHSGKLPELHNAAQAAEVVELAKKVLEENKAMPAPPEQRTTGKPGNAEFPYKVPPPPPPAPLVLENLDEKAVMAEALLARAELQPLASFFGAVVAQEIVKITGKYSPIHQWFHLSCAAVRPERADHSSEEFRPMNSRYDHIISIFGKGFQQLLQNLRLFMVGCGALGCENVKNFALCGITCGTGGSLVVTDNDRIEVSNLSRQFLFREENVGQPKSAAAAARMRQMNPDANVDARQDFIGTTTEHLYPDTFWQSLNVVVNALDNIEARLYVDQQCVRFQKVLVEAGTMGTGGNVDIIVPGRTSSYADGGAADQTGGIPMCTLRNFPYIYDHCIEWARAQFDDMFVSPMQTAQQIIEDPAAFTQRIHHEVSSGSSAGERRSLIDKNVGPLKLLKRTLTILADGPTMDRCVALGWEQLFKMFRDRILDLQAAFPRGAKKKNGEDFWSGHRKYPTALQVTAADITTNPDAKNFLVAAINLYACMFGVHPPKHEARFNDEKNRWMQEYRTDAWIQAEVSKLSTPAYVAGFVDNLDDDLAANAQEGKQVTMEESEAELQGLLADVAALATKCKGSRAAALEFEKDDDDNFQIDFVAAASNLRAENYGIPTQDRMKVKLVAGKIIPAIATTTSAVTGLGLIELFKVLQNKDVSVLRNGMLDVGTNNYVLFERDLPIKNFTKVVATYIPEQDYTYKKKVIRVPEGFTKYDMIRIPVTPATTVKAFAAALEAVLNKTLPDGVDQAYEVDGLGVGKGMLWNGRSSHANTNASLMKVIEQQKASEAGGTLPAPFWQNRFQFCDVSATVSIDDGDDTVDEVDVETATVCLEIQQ

[3] = molecular target: AMP-activated protein kinase, AMPK (Homo sapiens) (UniProt P54646+O43741+P54619+Q9UGJ0+Q9Y478+Q13131+Q9UGI9); test: AMP-dependent Kinase enzyme assay. An in vitro enzyme assay that detects ADP turnover that is directly proportional to AMPK activity. This uses naive AMPK that is activated during the assay with MK-8722; type: functional; settings: 30 µM
[4] = molecular target: Sialic acid-binding Ig-like lectin 9 (Homo sapiens) (UniProt Q9Y336); test: Hs-Siglec9 ALPHAscreen SOP 20170721; settings: 10 µM
[5] = test system: Trypanosoma cruzi; test: Trypanosoma cruzi phosphomannomutase and mannose-1-phosphate guanylyltransferase assay; type: functional; settings: 10 µM
[6] = molecular target: T2, Arginase-2, mitochondrial (Homo sapiens) (UniProt P78540); test: in vitro enzyme assay to detect the production of urea directly proportional to the activity of Arginase II; type: functional; settings: 33.3 µM; also: in the data most compounds retested in dose-response had high values
T2 sequence (whole entry): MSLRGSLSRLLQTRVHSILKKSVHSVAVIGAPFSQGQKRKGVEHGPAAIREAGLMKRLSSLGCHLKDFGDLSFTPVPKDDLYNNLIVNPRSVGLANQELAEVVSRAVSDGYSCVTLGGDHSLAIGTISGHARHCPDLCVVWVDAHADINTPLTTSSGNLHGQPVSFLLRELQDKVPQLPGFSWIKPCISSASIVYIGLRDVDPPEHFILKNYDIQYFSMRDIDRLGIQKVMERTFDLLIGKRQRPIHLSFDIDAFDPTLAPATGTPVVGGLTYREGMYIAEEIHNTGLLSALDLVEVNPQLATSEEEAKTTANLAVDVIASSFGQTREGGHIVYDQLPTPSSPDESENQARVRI

[7] = molecular target: T3, Proteasome subunit beta (Trypanosoma cruzi) (UniProt O96673); test: Trypanosoma cruzi proteasome chymotrypsin-like activity (TcProtChymo) assay.; also: in the data most compounds retested in dose-response had high values; type: functional; settings: 9.37 µM
T3 sequence (whole entry): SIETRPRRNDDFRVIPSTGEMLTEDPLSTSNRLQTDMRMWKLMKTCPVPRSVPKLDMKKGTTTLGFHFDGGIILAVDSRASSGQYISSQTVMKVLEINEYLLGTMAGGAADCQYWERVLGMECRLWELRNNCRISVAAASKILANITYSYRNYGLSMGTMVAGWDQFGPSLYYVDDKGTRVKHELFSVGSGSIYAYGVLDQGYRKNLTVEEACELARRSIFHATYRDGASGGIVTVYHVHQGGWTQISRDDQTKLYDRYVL

[8] = species on record: Homo sapiens; test: To identify inhibition of the IFN signalling (Jak-Stat) pathway via expression of an eGFP reporter gene under the control of an IFN-stimulated response element (ISRE) containing MxA promoter.; type: functional; settings: 30 µM
[9] = molecular target: T4, Tyrosyl-tRNA synthetase, putative (Trypanosoma cruzi (strain CL Brener)) (UniProt Q4DSP6); test: Trypanosoma cruzi tyrosyl tRNA synthetase (TcYRS) _High Tyrosine SOP; type: functional; settings: 30 µM; also: in the data most compounds retested in dose-response had high values
T4 sequence (whole entry): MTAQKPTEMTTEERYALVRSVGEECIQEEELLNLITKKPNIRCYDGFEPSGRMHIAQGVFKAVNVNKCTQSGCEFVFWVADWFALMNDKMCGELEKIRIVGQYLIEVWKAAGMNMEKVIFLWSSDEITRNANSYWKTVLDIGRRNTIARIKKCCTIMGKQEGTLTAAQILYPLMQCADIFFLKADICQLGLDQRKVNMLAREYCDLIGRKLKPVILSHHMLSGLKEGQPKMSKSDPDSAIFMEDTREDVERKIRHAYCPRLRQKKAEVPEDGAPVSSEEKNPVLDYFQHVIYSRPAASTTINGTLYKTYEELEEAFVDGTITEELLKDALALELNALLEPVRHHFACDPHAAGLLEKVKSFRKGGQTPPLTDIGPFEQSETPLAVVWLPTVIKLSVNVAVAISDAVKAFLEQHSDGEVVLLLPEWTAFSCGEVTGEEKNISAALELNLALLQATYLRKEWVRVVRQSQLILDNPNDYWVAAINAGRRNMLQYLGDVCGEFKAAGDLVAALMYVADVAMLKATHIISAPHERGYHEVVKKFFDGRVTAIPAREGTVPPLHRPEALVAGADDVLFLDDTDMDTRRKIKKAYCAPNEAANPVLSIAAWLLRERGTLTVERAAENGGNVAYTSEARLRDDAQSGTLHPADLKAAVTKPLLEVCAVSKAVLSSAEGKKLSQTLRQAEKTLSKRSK

[10] = molecular target: T4, Tyrosyl-tRNA synthetase, putative (Trypanosoma cruzi (strain CL Brener)); test: Trypanosoma cruzi tyrosyl tRNA synthetase (TcYRS) SOP; type: functional; settings: 30 µM
[11] = molecular target: Chromo domain-containing protein 1 (Saccharomyces cerevisiae (strain ATCC 204508 / S288c) (Baker's yeast)) (UniProt P32657); test: ScCHD-1 Enzyme Inhibition Assay; type: functional; settings: 30 µM; also: in the data most compounds retested in dose-response had high values
Sequence of Chromo domain-containing protein 1 (Saccharomyces cerevisiae (strain ATCC 204508 / S288c) (Baker's yeast)) (P32657 whole entry, the tested form may be a part): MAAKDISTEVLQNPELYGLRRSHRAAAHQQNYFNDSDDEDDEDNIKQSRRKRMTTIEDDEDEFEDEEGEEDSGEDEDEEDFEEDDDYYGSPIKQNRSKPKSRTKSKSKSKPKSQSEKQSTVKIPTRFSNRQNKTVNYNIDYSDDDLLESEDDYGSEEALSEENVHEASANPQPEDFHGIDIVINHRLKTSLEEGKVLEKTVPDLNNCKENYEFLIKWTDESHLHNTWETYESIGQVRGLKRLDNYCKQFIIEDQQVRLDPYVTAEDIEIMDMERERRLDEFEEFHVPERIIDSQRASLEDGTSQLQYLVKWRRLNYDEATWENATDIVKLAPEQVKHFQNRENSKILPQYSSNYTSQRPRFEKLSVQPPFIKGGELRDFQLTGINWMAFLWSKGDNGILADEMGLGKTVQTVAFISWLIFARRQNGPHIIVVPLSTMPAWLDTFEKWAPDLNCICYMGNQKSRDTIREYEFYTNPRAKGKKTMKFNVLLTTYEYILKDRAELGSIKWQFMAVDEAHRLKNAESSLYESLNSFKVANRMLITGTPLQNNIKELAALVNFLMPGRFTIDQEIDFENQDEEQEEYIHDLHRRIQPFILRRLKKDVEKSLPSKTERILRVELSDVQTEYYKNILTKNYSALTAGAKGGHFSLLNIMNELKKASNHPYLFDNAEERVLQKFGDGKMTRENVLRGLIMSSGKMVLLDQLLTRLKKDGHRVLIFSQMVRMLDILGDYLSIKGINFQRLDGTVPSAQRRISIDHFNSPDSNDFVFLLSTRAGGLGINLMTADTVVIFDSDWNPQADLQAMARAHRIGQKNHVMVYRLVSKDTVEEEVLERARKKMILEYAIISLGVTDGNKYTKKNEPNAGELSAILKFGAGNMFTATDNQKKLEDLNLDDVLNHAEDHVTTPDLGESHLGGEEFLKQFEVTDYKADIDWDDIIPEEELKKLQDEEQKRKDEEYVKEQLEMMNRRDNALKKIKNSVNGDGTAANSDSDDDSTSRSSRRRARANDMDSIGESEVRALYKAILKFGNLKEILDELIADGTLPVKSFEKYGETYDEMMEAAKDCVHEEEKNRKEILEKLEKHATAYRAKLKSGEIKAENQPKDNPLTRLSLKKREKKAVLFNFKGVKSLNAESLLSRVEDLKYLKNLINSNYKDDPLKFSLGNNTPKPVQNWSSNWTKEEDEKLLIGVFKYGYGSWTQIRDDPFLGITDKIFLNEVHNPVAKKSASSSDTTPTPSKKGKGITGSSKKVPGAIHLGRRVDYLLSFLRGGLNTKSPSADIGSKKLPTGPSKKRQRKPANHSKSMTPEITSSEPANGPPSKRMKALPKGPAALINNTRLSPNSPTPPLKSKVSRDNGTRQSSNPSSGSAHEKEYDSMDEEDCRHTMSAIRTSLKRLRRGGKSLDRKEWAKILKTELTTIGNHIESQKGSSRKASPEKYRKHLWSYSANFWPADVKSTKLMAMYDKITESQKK

Sequence of Sialic acid-binding Ig-like lectin 9 (Homo sapiens) (Q9Y336 whole entry): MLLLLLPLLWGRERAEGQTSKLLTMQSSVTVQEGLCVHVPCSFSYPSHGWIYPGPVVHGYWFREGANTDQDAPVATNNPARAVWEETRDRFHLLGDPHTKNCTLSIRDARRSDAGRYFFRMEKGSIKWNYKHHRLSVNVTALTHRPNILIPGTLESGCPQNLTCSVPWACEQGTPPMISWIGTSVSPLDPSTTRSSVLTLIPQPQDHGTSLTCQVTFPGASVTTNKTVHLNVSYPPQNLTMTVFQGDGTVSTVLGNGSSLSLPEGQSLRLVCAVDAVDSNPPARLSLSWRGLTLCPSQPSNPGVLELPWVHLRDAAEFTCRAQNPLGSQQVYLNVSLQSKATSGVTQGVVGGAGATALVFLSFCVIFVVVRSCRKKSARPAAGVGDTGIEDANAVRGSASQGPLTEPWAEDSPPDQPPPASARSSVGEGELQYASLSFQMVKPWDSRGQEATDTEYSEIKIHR
Sequence of Protein translocase subunit SecA (Escherichia coli (strain K12)) (P10408 whole entry): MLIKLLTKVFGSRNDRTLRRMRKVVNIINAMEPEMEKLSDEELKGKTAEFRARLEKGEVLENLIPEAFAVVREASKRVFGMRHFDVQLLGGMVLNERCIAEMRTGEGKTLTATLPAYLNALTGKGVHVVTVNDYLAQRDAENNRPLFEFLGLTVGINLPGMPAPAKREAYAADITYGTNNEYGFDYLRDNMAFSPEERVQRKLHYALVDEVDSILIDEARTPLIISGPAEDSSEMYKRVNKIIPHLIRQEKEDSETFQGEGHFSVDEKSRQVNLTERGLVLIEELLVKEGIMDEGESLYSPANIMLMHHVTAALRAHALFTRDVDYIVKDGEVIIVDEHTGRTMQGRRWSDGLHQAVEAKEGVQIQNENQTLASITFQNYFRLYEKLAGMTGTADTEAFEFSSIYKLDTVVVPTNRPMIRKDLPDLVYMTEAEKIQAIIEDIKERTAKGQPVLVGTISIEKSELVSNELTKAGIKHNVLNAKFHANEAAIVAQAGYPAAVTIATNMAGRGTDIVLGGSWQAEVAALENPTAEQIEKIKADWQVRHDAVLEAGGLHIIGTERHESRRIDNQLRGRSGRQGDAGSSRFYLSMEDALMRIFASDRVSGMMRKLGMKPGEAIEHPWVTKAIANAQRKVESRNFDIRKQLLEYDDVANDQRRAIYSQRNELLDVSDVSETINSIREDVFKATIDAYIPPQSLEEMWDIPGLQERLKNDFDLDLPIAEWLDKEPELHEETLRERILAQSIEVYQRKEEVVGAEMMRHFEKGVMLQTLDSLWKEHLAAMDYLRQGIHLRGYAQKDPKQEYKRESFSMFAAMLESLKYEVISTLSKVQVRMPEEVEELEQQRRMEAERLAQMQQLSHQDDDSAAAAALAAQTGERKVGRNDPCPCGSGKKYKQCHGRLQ

SMILES	Percent Effect [1] [%]	Percent Effect [2] [%]	Percent Effect [3] [%]	Percent Effect [4] [%]	Percent Effect [5] [%]	Percent Effect [6] [%]	Percent Effect [7] [%]	Percent Effect [8] [%]	Percent Effect [9] [%]	Percent Effect [10] [%]	Percent Effect [11] [%]
O=C(O)[C@]12CCCN(Cc3ccccc3)C[C@H]1CN(c1ncccn1)C2	-4.2	5.33	7.47	-4.2	0.386	-39.2	9.91	-24.8	4.17	12.5	-8.27
COc1cc(CNCCc2nc(C)cs2)cc2c1OCCO2	-2.37	5.26	1.5	15.7	-1.13	-3.06	12.5	10.1	4.41	12.2	-7.14
Cc1cccc(COC[C@@H]2CC[C@H]3[C@H](CCN3Cc3ccco3)O2)n1	-0.0692	16.4	-0.44	9.35	7.74	-2.79	15.2	-16.7	5.21	13.6	-7.59
CN(Cc1nc(-c2ccco2)no1)C1CCCN(c2cccnn2)C1 (configuration not stated)	-1.52	20.2	-5.85	-5.93	2.17	1.14	16.1	11.9	6.4	21.5	-10.1
COC(=O)c1cccc(NC(=O)CCn2nc(-c3cccs3)oc2=O)c1	-5.54	10.8	11.1	-7.27	-5.11	-4.25	5.92	7.13	0	6.1	-3.3
CN(Cc1ccccc1)CC1(O)CCCN(CC(C)(C)C)C1=O (configuration not stated)	-2.06	6.94	-11.8	18.9	5.15	-1.77	1.4	-1.36	3.16	0	-0.279
CC1CN(CC(=O)NC(=O)NCc2ccccc2)CCO1 (configuration not stated)	-0.548	15.8	0.54	-9.53	3.21	-1.18	19.5	11.4	2.13	7.79	-8.02
Cc1nc(CN2CCCC(N(C)CCc3ccncc3)C2)no1 (configuration not stated)	0.743	18.9	-12.8	-5.86	-2.51	6.84	10.4	24.3	0	13.4	0.929
COCCN1CC[C@H](O)[C@@H]1Cc1ccccc1	-2.09	12	-0.98	0.93	0.786	6.87	20	22.1	5.29	7.69	-4.88
Cc1cnn(CC(C)NCc2nc(-c3ccco3)no2)c1 (configuration not stated)	-7.61	12.5	-18.7	40.6	7.09	9.27	14.9	4.8	3.16	12.8	10.7
CN(C)c1ccc(CCCNC(=O)Nc2ccc(C#N)cc2)cc1	1.86	8.11	2.26	11.1	3.86	11.4	15.7	72	5.82	14.6	-5.31
Cc1noc(C)c1C(=O)N(C)Cc1nc(-c2ccccn2)no1	-7.17	2.67	-0.593	19	2.43	4.69	4.53	-1.43	4.92	11.1	-3.45
CCN(CCn1cccn1)Cc1nc(-c2cccs2)oc1C	-3.57	-1.39	40.3	-4.42	0.486	0.442	2.63	0.654	4.21	2.56	0.676
CCn1cnnc1CNC(=O)N1CCN(c2cccs2)CC1	-8.91	5.2	-16.1	14.9	14.2	1.78	24.3	7.4	26.2	12.2	-5.95
COc1ncccc1CN1CCn2c(Cn3cncn3)cnc2C1	-1.73	18.7	0.535	-13.2	-2.76	2.1	8.19	-1.48	0	6.41	-3.83
CCCNC(=O)C(C)NC(=O)CCc1ccccc1Br (configuration not stated)	0.82	4.17	3.58	-5.62	-9.43	4.42	16.5	8.51	0	5.13	-1.03
CCn1c(CN(C)C)nnc1C1CCN(Cc2ccccc2)CC1	-0.0485	10.4	2.85	13.5	5.61	-6.9	11.7	12.4	7.53	21	-8.57
Cc1cc(C2CCCN(CCc3ccccn3)C2)n[nH]1 (configuration not stated)	-4.83	2.53	-4	3.7	9.73	1.14	-1.23	-3.32	-7.39	11.4	-2.02
CCn1cnnc1CNC(=O)NC(C)C(C)C (configuration not stated)	-4.76	13	3.19	7.03	-4.68	0	12.5	22.8	2.91	7.32	-1.46
CCN(CC)C(CNS(=O)(=O)c1ccc(C(=O)NC)cc1)c1ccco1 (configuration not stated)	-3.83	5.41	3.15	-5.57	-5.47	-1.67	18.5	13.1	9.9	6.1	7.75
COCCCN1CCC(NC(=O)C(C)C)CC1	-6.61	-2.74	-0.488	-2.06	-5.16	-2	6.76	24.5	0	-1.24	-2.64
CCn1cc(CN2CCCC(CO)(CCc3ccccc3)C2)c(C)n1 (configuration not stated)	-3.86	8.11	-1.51	28.3	5.18	18.1	12.1	-7.2	0	11.1	-12.5
